# Measurements published in the supplement of paper PMC11001985.
# A number with no mark means an inactive call.
# Compound: C#CCNC(=O)CCSSCCC(=O)NCCc1ccc(C=O)c(C=O)c1
# Assay: lysine labeling ratio R10:1 (500 µM / 50 µM probe), SILAC-ABPP in living cells; higher = lower intrinsic lysine reactivity toward the probe, active = 2 or less
# Conditions: HeLa; probe concentrations 500 vs 50 µM
# Procedure, shortened: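 SILAC light and heavy living HeLa cells in PBS at room temperature were labelled with 50 µM or 500 µM of an alkyne-tagged, disulfide-linked lysine probe, with forward and reverse label swaps. Mixed lysates were clicked to biotin-azide, trypsin-digested, captured on neutravidin, DTT-released, alkylated and analysed by LC-MS/MS on a TIMS-TOF Pro. R is the filtered median high-probe/low-probe MS1 peptide ratio per lysine, then the median across forward and reverse replicates. Ratios are capped at 20.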
# UniProt Q15149, sequence (Q15149 whole entry): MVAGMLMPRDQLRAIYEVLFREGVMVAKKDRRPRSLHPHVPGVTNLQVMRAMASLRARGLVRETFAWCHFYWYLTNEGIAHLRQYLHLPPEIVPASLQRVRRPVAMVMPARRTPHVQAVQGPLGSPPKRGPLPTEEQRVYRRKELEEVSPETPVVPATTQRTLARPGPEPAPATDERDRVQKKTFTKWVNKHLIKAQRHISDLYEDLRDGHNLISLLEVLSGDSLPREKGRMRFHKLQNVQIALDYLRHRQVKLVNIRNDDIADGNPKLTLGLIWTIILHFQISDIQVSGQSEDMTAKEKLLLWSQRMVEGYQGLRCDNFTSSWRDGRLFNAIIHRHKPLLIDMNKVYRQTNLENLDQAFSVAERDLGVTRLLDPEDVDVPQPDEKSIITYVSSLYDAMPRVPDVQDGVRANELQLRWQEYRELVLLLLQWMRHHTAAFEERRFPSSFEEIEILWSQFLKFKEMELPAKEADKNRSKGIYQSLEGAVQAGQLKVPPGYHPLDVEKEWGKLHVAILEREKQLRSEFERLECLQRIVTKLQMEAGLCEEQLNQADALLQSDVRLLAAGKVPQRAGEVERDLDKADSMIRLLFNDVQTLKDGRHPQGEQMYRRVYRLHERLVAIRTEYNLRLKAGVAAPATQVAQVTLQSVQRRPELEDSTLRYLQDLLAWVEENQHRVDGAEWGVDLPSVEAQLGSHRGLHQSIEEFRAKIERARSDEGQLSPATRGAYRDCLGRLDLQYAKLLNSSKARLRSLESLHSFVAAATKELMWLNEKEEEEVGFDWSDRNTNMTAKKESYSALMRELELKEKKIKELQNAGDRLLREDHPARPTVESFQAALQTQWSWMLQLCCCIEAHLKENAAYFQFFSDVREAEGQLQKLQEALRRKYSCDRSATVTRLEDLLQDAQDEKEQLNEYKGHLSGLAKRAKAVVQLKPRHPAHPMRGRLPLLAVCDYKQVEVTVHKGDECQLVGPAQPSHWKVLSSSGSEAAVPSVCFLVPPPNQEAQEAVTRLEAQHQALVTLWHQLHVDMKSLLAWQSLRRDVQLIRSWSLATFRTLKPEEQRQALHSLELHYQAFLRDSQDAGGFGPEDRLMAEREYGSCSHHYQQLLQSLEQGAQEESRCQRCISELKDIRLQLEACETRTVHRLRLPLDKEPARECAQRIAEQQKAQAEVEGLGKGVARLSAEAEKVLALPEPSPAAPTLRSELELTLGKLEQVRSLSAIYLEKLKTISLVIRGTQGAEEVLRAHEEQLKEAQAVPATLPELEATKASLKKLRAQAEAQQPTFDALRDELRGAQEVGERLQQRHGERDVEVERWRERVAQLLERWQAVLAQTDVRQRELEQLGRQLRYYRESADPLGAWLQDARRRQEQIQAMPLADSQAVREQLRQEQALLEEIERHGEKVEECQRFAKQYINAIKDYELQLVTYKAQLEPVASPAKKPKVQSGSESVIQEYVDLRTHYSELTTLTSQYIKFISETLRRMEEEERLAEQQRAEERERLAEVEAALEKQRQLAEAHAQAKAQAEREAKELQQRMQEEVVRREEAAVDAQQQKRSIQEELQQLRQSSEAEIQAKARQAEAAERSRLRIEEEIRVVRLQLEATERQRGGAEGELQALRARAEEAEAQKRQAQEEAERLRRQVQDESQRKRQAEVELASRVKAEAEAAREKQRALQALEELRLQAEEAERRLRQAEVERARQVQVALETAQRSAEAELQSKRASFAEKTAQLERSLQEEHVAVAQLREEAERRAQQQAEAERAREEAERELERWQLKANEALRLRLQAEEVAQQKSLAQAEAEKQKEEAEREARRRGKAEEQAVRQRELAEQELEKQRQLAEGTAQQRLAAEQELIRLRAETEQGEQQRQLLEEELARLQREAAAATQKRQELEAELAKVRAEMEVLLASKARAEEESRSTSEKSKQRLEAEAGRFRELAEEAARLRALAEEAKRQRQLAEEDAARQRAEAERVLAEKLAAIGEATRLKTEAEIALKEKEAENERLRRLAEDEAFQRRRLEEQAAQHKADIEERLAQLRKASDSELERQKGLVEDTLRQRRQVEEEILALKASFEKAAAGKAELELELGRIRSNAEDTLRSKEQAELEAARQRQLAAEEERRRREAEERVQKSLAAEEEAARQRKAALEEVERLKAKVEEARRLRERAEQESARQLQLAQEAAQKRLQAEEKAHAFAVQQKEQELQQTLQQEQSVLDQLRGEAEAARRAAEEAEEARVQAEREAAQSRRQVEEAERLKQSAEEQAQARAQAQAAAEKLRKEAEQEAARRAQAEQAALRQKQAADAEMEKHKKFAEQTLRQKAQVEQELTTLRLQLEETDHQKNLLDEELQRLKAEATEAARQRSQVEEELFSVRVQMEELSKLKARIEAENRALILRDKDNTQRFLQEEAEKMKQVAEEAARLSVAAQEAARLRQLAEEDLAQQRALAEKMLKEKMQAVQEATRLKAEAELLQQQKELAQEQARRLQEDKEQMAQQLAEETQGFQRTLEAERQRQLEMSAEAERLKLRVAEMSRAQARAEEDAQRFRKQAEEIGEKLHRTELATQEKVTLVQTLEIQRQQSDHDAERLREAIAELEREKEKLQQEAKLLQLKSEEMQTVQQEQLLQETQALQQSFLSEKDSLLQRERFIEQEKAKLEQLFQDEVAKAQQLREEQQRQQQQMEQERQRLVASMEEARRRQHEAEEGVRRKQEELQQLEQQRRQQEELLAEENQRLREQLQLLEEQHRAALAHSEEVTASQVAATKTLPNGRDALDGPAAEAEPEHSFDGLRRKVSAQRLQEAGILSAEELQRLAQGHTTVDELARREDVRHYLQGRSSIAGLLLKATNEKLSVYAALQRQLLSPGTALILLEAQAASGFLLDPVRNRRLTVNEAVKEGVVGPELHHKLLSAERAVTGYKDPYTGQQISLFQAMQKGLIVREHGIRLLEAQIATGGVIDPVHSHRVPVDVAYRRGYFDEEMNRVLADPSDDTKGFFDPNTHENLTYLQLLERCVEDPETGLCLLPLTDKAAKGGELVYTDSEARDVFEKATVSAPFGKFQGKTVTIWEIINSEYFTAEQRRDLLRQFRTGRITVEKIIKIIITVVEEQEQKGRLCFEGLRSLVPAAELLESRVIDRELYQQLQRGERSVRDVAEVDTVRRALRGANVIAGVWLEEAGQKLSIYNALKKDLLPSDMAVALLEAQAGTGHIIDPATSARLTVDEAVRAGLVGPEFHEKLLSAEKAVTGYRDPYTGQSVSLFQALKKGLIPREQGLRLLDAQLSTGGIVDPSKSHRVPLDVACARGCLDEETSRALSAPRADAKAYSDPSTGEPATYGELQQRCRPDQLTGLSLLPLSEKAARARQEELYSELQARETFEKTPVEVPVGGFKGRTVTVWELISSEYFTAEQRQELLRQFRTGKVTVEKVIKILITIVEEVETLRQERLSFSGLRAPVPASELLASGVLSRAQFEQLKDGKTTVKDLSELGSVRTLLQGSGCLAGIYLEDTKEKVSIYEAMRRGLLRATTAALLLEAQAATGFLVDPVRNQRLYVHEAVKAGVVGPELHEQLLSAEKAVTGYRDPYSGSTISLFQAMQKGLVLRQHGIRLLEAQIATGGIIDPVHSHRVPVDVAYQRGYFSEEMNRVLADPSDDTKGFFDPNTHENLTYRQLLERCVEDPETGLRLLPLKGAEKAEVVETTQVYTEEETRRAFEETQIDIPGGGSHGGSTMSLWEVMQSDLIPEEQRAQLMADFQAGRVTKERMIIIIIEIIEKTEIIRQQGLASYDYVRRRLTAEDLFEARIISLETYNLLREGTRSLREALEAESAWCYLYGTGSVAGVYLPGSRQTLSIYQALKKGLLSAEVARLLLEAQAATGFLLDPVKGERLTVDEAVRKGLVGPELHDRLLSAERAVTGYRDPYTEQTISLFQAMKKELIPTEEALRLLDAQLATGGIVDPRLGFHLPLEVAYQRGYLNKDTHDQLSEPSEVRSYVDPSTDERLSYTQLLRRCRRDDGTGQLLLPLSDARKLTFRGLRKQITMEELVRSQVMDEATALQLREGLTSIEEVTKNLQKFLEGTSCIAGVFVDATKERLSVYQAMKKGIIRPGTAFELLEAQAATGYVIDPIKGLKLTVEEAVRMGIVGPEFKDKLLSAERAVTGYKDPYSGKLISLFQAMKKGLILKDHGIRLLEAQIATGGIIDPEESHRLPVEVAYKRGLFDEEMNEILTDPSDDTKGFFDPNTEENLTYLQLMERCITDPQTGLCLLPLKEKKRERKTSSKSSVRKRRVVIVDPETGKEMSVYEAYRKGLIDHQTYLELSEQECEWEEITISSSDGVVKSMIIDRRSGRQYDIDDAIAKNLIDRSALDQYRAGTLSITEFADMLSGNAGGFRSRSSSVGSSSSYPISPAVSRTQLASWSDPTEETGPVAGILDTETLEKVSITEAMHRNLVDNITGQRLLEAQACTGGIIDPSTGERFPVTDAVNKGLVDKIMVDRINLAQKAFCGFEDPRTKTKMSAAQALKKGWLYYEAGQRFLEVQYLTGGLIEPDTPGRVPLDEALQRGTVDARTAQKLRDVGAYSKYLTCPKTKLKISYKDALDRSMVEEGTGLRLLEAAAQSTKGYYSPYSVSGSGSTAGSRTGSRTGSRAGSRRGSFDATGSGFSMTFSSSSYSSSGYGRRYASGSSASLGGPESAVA
# UniProt P02675, sequence (P02675 whole entry): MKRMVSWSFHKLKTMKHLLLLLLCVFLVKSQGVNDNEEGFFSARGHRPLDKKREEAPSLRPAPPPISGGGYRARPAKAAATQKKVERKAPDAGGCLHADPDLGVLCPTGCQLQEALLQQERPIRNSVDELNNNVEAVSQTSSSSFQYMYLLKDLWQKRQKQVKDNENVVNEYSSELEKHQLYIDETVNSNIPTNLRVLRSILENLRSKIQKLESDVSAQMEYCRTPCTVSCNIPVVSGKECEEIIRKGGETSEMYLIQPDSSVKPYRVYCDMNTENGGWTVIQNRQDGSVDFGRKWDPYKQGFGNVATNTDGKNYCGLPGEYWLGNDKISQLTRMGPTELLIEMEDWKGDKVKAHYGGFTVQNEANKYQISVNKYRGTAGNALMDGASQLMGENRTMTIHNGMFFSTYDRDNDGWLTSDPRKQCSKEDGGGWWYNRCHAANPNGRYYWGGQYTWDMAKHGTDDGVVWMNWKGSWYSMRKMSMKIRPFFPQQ
row,Target,lysine labeling ratio R10:1
1,MSN (lysine site: K388) (UniProt P26038),1.79 (active)
2,UniProt P26012 (lysine site: K515),1.07 (active)
3,ANKH (lysine site: K127) (UniProt Q9HCJ1),0.684 (active)
4,UniProt P21589 (lysine site: K478),1.17 (active)
5,ITGA3 (lysine site: K897) (UniProt P26006),1.68 (active)
6,PTK7 (lysine site: K636) (UniProt Q13308),11
7,UniProt Q15149 (lysine site: K1573),2.01
8,DNASE1L1 (lysine site: K107) (UniProt P49184),1.25 (active)
9,UniProt P60866 (lysine site: K34),0.547 (active)
10,UniProt Q16363 (lysine site: K682),1.54 (active)
11,TFRC (lysine site: K358) (UniProt P02786),1.48 (active)
12,UniProt P62249 (lysine site: K60),4.81
13,ACTN4 (lysine site: K760) (UniProt O43707),4.05
14,RBMX (lysine site: K86) (UniProt P38159),2.06
15,FAT4 (lysine site: K2215) (UniProt Q6V0I7),3.48
16,ALCAM (lysine site: K87) (UniProt Q13740),1.41 (active)
17,MELTF (lysine site: K544) (UniProt P08582),2.25
18,FLNB (lysine site: K1221) (UniProt O75369),3.74
19,CD55 (lysine site: K161) (UniProt P08174),0.828 (active)
20,COL5A1 (lysine site: K69) (UniProt P20908),2.04

row,Target,lysine labeling ratio R10:1
1,ANXA2 (lysine site: K279) (UniProt P07355),5.78
2,ZMPSTE24 (lysine site: K259) (UniProt O75844),2.08
3,FAT4 (lysine site: K1675) (UniProt Q6V0I7),1.93 (active)
4,PNN (lysine site: K262) (UniProt Q9H307),1.08 (active)
5,TKT (lysine site: K204) (UniProt P29401),10.2
6,UniProt Q15149 (lysine site: K581),3.7
7,RPL34 (lysine site: K62) (UniProt P49207),10.1
8,UniProt P55072 (lysine site: K236),2.76
9,FGB (lysine site: K426) (UniProt P02675),2.95
10,HNRNPU (lysine site: K609) (UniProt Q00839),1.53 (active)
11,LPL (lysine site: K129) (UniProt P06858),1.65 (active)
12,PTGFRN (lysine site: K579) (UniProt Q9P2B2),2.67
13,RPS5 (lysine site: K63) (UniProt P46782),3.35
14,PICALM (lysine site: K324) (UniProt Q13492),1.36 (active)
15,UniProt P05787 (lysine site: K465),5.11
16,LMAN1 (lysine site: K372) (UniProt P49257),2.72
17,EPHB4 (lysine site: K267) (UniProt P54760),3.27
18,HNRNPM (lysine site: K48) (UniProt P52272),4.62
19,RPL3 (lysine site: K272) (UniProt P39023),2.04
20,FLNA (lysine site: K92) (UniProt P21333),5.97
